# Measurements taken from the supplement of paper PMC11172423.
# Unmarked numbers belong to inactive results.
# What was measured:
# [1] = system: Falciformispora senegalensis CBS197.79; assay: growth relative to untreated control; higher = less inhibition, active = 20 or less
# Method in brief: (§1)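 In 96-well plates, suspended hyphal fragments of M. mycetomatis MM55 or F. senegalensis CBS197.79 were exposed to compound at 100 or 25 µM for 7 days at 37 °C. The suspension medium was colourless RPMI 1640 with L-glutamine and MOPS, adjusted to 68–72% transmission at 660 nm. Viability was measured with MTS (2 h, 490 nm) or resazurin (600 nm). Growth means metabolic activity compared with the untreated growth control after blank correction of both with medium plus dye.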
# [2] = system: Madurella mycetomatis MM55; assay: as above
# Method in brief: as §1
Structure (SMILES),growth ([1]; 25 µM),growth ([1]; 100 µM),growth ([2]; 25 µM),growth ([2]; 100 µM)
NC(=O)N1CCC(CC(=O)N2CCC([C@H]3c4ncc(Br)cc4CCc4cc(Cl)cc(Br)c43)CC2)CC1,105%,101%,3.17% (active),11.2% (active)
NC1CCc2nc(-c3cccnc3)nc(Nc3ccc(C(F)(F)F)cc3)c2C1 (centres undefined),102%,13.8% (active),71.4%,5.34% (active)
CCSc1ccc2c(c1)N(CCCN1CCN(C)CC1)c1ccccc1S2,7.2% (active),11.7% (active),3.68% (active),3.76% (active)
CC(C)c1cc(Oc2ccccc2)cc(C(C)C)c1NC(=S)NC(C)(C)C,89.5%,90.7%,111%,166%
O[C@@H](c1cc(C(F)(F)F)nc2c(C(F)(F)F)cccc12)[C@H]1CCCCN1,8.55% (active),14.8% (active),5.4% (active),4.2% (active)
C[C@H](NC(=O)c1cc2c(F)cccc2[nH]1)c1ccccc1,84.1%,68.4%,20.7%,7.43% (active)
CN(C)CCCN1C(=O)c2[nH]nc(-c3ccc(Cl)cc3O)c2C1c1ccc(Cl)cc1 (centres undefined),83.3%,25.4%,68%,6.84% (active)
C/C=C/C[C@@H](C)[C@@H](O)[C@H]1C(=O)N[C@@H](CC)C(=O)N(C)CC(=O)N(C)[C@@H](CC(C)C)C(=O)N[C@@H](C(C)C)C(=O)N(C)[C@@H](CC(C)C)C(=O)N[C@@H](C)C(=O)N[C@H](C)C(=O)N(C)[C@H](CC(C)C)C(=O)N(C)[C@@H](CC(C)C)C(=O)N(C)[C@@H](C(C)C)C(=O)N1C,113%,94.5%,79%,68.9%
CC(C)(C)c1nn(-c2ccc(Cl)cc2)c2[nH]c(=O)c(CNCc3ccc4c(c3)OCO4)cc12,72.1%,66.3%,5.51% (active),6.74% (active)
CCOCCCNc1nc2cc(OC)c(OC)cc2c2nc(-c3ccccc3)nn12,93.1%,89.3%,95.5%,120%
O=C(Nc1cccc(-c2cc3nc(Nc4ccc(N5CCOCC5)cc4)ncc3[nH]2)c1)C1CC1,89.7%,85.2%,78.9%,72.6%
O=C(Nc1ccc(Cl)c(C(F)(F)F)c1)Nc1ccc(Cl)c(C(F)(F)F)c1,99.4%,88.1%,43.5%,49.6%
Cc1ccc(-c2cc(C(F)(F)F)nn2-c2ccc(S(N)(=O)=O)cc2)cc1,102%,9.81% (active),98%,6.13% (active)
O=C(NC1CCN(CCOc2ccc(Cl)cc2)CC1)c1c[nH]c2ccncc2c1=O,73.5%,84.8%,90.2%,102%
NC(=O)c1nc(F)cnc1O,114%,102%,83.1%,84.1%
Cc1cc(C(=O)N2CCOc3c(cc(-c4csc5ccccc45)cc3OCCc3ccccn3)C2)n(C)n1,90.1%,91.1%,5.62% (active),87.7%
O=S(=O)(NCC1(O)CCOc2ccccc21)c1ccccc1F (centres undefined),85.9%,113%,101%,102%
C[C@H]1O[C@@H](O[C@H]2[C@@H](O)C[C@H](O[C@H]3[C@@H](O)C[C@H](O[C@H]4CC[C@@]5(C)[C@H](CC[C@@H]6[C@@H]5CC[C@]5(C)[C@@H](C7=CC(=O)OC7)CC[C@]65O)C4)O[C@@H]3C)O[C@@H]2C)C[C@H](O)[C@@H]1O,99.1%,98%,94.5%,73.2%
CN(C)CCNC(=O)c1ccc(Nc2nccc(-c3ccc(Cl)c(Cl)c3)n2)cc1,24.5%,43.3%,5.83% (active),4.93% (active)
O=C(c1ccc(Nc2nccc(-c3ccc(Cl)cc3)n2)cc1)N1CC[C@@H](CO)C1,91.1%,89.6%,113%,117%
COC(=O)C1=C(C)NC(C)=C(C(=O)OC)C1c1ccccc1[N+](=O)[O-],98.9%,41.1%,89.7%,4.04% (active)
N=C(N)Nc1ccc(C(=O)Oc2ccc3cc(C(=N)N)ccc3c2)cc1,107%,66.5%,79.9%,72.3%
COc1ccc2c(O[C@@H]3C[C@H]4C(=O)N[C@]5(C(=O)NS(=O)(=O)C6CC6)C[C@H]5/C=C\CCCCN(C)C(=O)[C@@H]4C3)cc(-c3nc(C(C)C)cs3)nc2c1C,103%,100%,87.1%,74.8%
CCN(CC)CCNC(=O)c1ccc(NC(=O)c2cc3c(C)nn(-c4ccc(Cl)cc4)c3s2)cc1,58.4%,61.2%,59.2%,108%
FC(F)(F)c1ccc(CNc2ccc(Cc3c[nH]c4ncc(Cl)cc34)cn2)cn1,95.7%,106%,93.1%,95.5%
CCSC1CCCCC1NCCn1c(=O)oc2cccnc21 (centres undefined),91.3%,90.9%,37.9%,93.1%
